High-throughput results deposited in PubChem BioAssay by several laboratories.
ERa SRC1 pot: ER-alpha (human) coactivator binding potentiation; P03372; TR-FRET ERalpha-LBD/SRC-Cy5 coactivator binding, 2 h; 100 = basal binding, no effect; coactivator binding (% of control), % at 25.6 µM; actives 1.3% (n = 86,000); AID 639; in the data active means activity above about 200%;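 further: binding measured in presence of low estradiol as agonist stimulus; 0% = peptide alone without receptor and 100% = receptor with peptide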
CD11b adhes inh: CD11b/CD18-fibrinogen binding inhibition; actives 0.54% (n = 93,000); AID 1497; P05107+P11215; K562 CD11b/CD18 adhesion to fibrinogen, ATPlite luminescence; Mn2+ added to activate the integrin; inhibition, % at 10 µM;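 active means primary inhibition of 50% or more at 10 µM, then 40% or more on retest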
Target sequence (P05107 whole entry, looked up, other chains not shown): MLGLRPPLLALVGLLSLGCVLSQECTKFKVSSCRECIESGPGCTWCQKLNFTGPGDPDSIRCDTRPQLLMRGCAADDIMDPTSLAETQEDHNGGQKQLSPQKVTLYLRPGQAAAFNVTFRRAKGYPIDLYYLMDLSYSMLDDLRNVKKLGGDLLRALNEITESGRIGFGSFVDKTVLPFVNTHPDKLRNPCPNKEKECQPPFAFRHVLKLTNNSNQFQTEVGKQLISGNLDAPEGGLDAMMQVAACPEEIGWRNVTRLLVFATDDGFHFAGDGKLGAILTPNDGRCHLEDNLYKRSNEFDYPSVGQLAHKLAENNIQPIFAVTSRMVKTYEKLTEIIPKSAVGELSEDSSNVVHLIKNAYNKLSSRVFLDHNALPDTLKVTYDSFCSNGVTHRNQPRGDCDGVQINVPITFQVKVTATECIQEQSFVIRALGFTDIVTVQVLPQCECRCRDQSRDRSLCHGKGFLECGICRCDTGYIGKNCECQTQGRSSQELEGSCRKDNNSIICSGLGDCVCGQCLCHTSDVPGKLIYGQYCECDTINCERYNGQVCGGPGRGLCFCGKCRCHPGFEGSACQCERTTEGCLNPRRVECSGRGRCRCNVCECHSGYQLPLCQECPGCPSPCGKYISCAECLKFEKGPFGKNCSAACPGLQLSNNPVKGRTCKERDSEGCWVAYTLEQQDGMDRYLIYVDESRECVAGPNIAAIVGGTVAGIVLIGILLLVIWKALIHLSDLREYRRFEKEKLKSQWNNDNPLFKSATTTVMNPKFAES
ERb coact inh: ER-beta (human) coactivator binding inhibition. Q92731. TR-FRET ER-beta LBD / SRC1-Cy5 peptide binding; receptor agonist-loaded with 1 µM estradiol. inhibition, % at 25.6 µM. AID 633. actives 1.3% (n = 86,000);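 active means compounds whose percent inhibition of the receptor-coactivator binding signal exceeds about 50% in the single-dose screen, limit read from the data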;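 further: 0% = receptor plus peptide wells without compound and 100% = peptide-only wells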
Mac1 fbg enh: CD11b/CD18-fibrinogen binding enhancement. actives 0.07% (n = 93,000). P05107+P11215. K562 CD11b/CD18 adhesion to fibrinogen, ATPlite luminescence. activation, % at 10 µM. AID 1499;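 active means 10 µM primary screen giving 50% or more activity, confirmed by 40% or more on retest at that dose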
ERa SRC1 inh: ER-alpha (human) coactivator binding inhibition; actives 1.7% (n = 86,000); inhibition, % at 25.6 µM; P03372; AID 629; TR-FRET ER-alpha LBD / SRC-1 peptide, estradiol-bound; in the data active means inhibition above about 50%;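 further: 0% = receptor plus peptide control and 100% = peptide only without receptor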
Starred values were filed as active, the others as inactive; · = no result shown; [ ] = another dose, or the depositor's remark. The list is not random: actives were taken first. Their share in the collection is about 3.1%.

SMILES	ERa SRC1 pot	CD11b adhes inh	ERb coact inh	Mac1 fbg enh	ERa SRC1 inh
N#C/C(=C(/O)c1ccco1)c1nc2ccccc2s1	·	52*	·	-8	·
c1ccc(CSc2nnc(Cc3ccccn3)o2)cc1	131	-6	-2	1	3
CCC(=O)NCCn1c(C)cc2ccccc21	80	-1	-2	-2	-5
COc1ccccc1CNC(=O)c1ccccc1OC	94	-12	-2	-1	-7
CCOC(=O)c1ccc(N2Cc3ccccc3C2)cc1O	110	3	0	68*	-5
CC1(C)Cc2ccccc2-c2nnnn21	101	3	97*[fluorescence artefact?]	2	6
O=C(N/N=C/c1ccc([N+](=O)[O-])s1)c1cccc(Br)c1	62	·	5	·	76*[fluorescence artefact?]
CCOC(=O)c1c(C)[nH]c(C)c1C(=O)COc1ccc(NC(=O)c2ccco2)cc1	47	-13	54*[fluorescence artefact?]	33	45
COc1ccc2nc(-c3ccc(N)cc3)[nH]c2c1	98	·	10	·	1
COc1cc(CN(C)CC(=O)c2[nH]c(C)c(C(C)=O)c2C)ccc1OC(F)F	·	74*	·	-7	·
O=C(Nc1ccc(N2CCCC2)cc1)c1cccc(F)c1	60	-29	55*[fluorescence artefact?]	1	33
Cc1nc(C)c2c(=O)cc(-c3ccccc3)[nH]c2n1	117	24	-23	-1	-21
CCn1c(CSc2nnc(-c3cccnc3)n2-c2ccccc2C)nc2cc(C(=O)O)ccc21	253*	22	25	9	1
O=C(COC(=O)c1ccccc1Oc1ccccc1)NCc1ccco1	185	-11	47	3	64*
CCOc1cc2[nH]c(=S)n(CCc3ccc(OC)c(OC)c3)c(=O)c2cc1OCC	62	-43	31	17	57*[fluorescence artefact?]
CCn1c(SCC(=O)N2CCc3ccccc3C2)nc2sc(C)c(C)c2c1=O	·	24	·	12	·
Cc1ccc(-c2nc(-c3ccccc3)no2)c(Cl)c1	98	104*	0	-10	-5
O=S(=O)(N1CCCCC1)N1CCN(CC(O)COc2ccc3cc(Br)ccc3c2)CC1 (centres undefined)	253*	31	-8	-2	-5
O=C/C(=C\Nc1ccc(Cl)cn1)c1nc2ccccc2o1	165	·	32	·	54*[fluorescence artefact?]
Cc1cc2oc(=O)cc(CSc3nc(N)cc(N)n3)c2cc1C	·	2	·	-3	·
CCc1cccc(CC)c1NC(=O)COC(=O)CCc1cc(OC)c(OC)c(OC)c1	·	25	·	6	·
Cc1ccccc1C(=O)N1CCC(C(N)=O)CC1	103	3	4	-2	6
CCOC(=O)c1cnc2c(-c3cccc(Br)c3)cnn2c1C	·	1	·	5	·
Cc1ccc(S(=O)(=O)NCCc2ccncc2)cc1	156	-46	0	7	3
O=C(CSc1nc(C2CC2)nc2ccccc12)NCc1ccc2c(c1)OCO2	·	-6	·	0	·
SMILES	ERa SRC1 pot	CD11b adhes inh	ERb coact inh	Mac1 fbg enh	ERa SRC1 inh
O=c1c2c3nc4ccccc4nc3n(CC3CCCO3)c2ncn1CCc1ccccc1 (centres undefined)	97	-29	-4	2	-4
COc1ccc(-c2nn(C)c(=O)c3ccccc23)cc1NC(=O)Cn1nc(-c2ccccc2)c2ccccc2c1=O	290*[fluorescence artefact?]	·	2	·	13
CCCCCCCc1nc2c(=O)n(C)c3ccccc3c2o1	117	-4	19	0	14
CCc1c(C)nc2ncnn2c1N1CCCC(C(=O)Nc2cc(F)ccc2C)C1 (centres undefined)	·	6	·	-2	·
COc1cc(NC(=O)c2cccs2)c(OC)cc1NC(=O)CCn1nnc2ccccc21	112	1	51*[fluorescence artefact?]	-5	-1
CCCCc1ccc(S(=O)(=O)NCCc2ccncc2)cc1	115	65*	4	-8	-18
C/C(=C\C(=O)c1ccccc1)Nc1ccc2c(c1)OCO2	·	23	·	0	·
CCOC(=O)c1cccnc1SC(CC)C(=O)NCc1ccco1 (centres undefined)	123	-41	-9	-4	-1
N#CC1=C(N)OC2=C(C(=O)CCC2)C1Cc1ccccc1 (centres undefined)	101	·	-3	·	2
COc1ccc(-c2cc3nnc(-c4ccccc4)nc3s2)cc1	129	·	66*[fluorescence artefact?]	·	63*[fluorescence artefact?]
COc1ccc(OC)c(/C=N/c2oc(-c3ccco3)c(-c3ccco3)c2C#N)c1	41	-4	73*	34	62*
Cc1cc(NC(=O)CSc2nc3sc4c(c3c(=O)n2C)CCCC4)no1	82	11	48	34	65*[fluorescence artefact?]
CC(C)NC(=O)CSc1nc(-c2cccs2)cc(-c2ccccc2)c1C#N	255*	·	7	·	11
CN1C(=O)CSc2ccc(NC(=O)N3CCC(N4CCCCC4)CC3)cc21	53	-27	51*	8	58*
CC(=O)Oc1ccc(C(=O)Nc2ccc3c(c2)C(=O)N(CCC(=O)O)C3=O)cc1	709*[fluorescence artefact?]	-26	-15	2	-37
CCOC(=O)c1c(NC(=O)c2cccs2)sc2c1CCCC2	107	18	-3	13	1
COc1ccc(CCNC(=O)c2ccc3c(=O)n(Cc4ccco4)c(=S)[nH]c3c2)cc1OC	75	6	40	11	61*[fluorescence artefact?]
N#Cc1c(N2CCCCC2)nc(N)c2c(N)nc3c(c12)CC(c1ccccc1)O3 (centres undefined)	217*[fluorescence artefact?]	·	29	·	23
CCOC(=O)Cc1c(C)nc2c(-c3ccc(Cl)cc3)c(C)[nH]n2c1=O	248*[fluorescence artefact?]	·	18	·	32
CCC(C)Sc1nc2c(cnn2-c2ccc(C)cc2)c(=O)[nH]1 (centres undefined)	526*[fluorescence artefact?]	-3	43	27	4
CCc1cc(-c2n[nH]c(=S)n2Cc2ccccc2)cs1	·	5	·	-3	·
O=C(N/N=C/c1ccc([N+](=O)[O-])s1)c1ccncc1	·	1	·	-2	·
N#Cc1c(N)nc(SCC(=O)C23CC4CC(CC(C4)C2)C3)c(C#N)c1-c1ccc(Cl)cc1	479*[fluorescence artefact?]	36	32	2	34
O=C(Nc1ccc2oc(-c3ccccc3)nc2c1)c1ccccc1F	121	·	2	·	-5
Cc1ccc(C2C(C#N)=C(N)Oc3c2sc2ccccc32)o1 (centres undefined)	74	2	70*[fluorescence artefact?]	11	70*[fluorescence artefact?]
SMILES	ERa SRC1 pot	CD11b adhes inh	ERb coact inh	Mac1 fbg enh	ERa SRC1 inh
Cc1sc2ncnc(N3CCN(c4ncccn4)CC3)c2c1C	116	8	-5	-1	-3
CO/N=C(/CS(=O)(=O)Cc1ccccc1Cl)c1ccc(Cl)cc1Cl	·	-2	·	5	·
C/C(N)=C(/C#N)C(=O)CSc1nnc(Nc2cccc(C)c2)s1	17	·	96*[fluorescence artefact?]	·	91*[fluorescence artefact?]
CC(=O)c1ccc(-n2c(SCC(=O)c3c[nH]c4ccccc34)nc3ccccc3c2=O)cc1	·	-8	·	49	·
CCOC(=O)c1sc(NC(=O)c2cc(-c3ccccc3C)nc3ccccc23)c(C#N)c1C	·	93*	·	-7	·
COC(=O)c1cc(OC)c(OC)cc1NC(=S)N1CCN(c2ccccc2)CC1	·	-45	·	-2	·
